High-throughput results from PubChem.
p53 reactivation: re-activators of mutant p53. Potency, µM (highest dose often 92.2 µM), inactives show at the top dose activity change, positive = activation, hits mostly activators. AID 504706. 0.063% of 320,000 active. H1299 p53-A138V BP100-luciferase reporter, luminescence, 24 h; further: potency means the concentration at half of the fitted maximal effect; % of control where 0% means no effect; nearly all actives have a fitted effect of over 45% in size
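p53-null H1299 cells stably carrying temperature-sensitive p53-A138V and a BP100-luciferase reporter were pinned with compounds (4-point, 1:5 series) and held 24 hrs at 37 deg C. Luminescence was read 10 min after detection reagent.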
IL-2 act: activates IL-2 in a cell-based reporter assay. IL-2 activation reporter assay, cell-based qHTS; stimulated with anti-CD3/CD4/CD28 beads; in transgenic mouse T cells. activation, % (series mostly up to about 46 µM). 0.065% of 360,000 active. AID 652025; in the data active means activation above about 50%; inconclusive means mostly about 30% to 49%; further: 0% is about no effect
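Readout: EGFP and DsRed signals by fluorescent plate cytometry. Unstimulated transgenic mouse T cells received compound 60 min before antibody-bead stimulation, then incubated 18 h at 37 degrees C.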
BRCA1 expr act: activators of BRCA1 expression | MCF7-BRCA1-FFLuc reporter, luminescence, 48 h; response scale: scaled: vehicle 0%, 10 µM genistein 100% | Potency, µM (doses to about 46.1 µM), inactives show at the top dose activation, usual class: activators | 1.1% of 380,000 active | AID 624202; further: potency means the concentration at half of the fitted maximal effect; nearly all actives have a fitted effect of over 80% in size
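48 h compound treatment of MCF7-BRCA1-FFLuc cells (phenol-red free MEM, 37 °C), then 15 min with luciferase substrate and luminescence imaging.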
Nrf2 ARE act: activates Nrf2 signaling; AREc32 ARE-luciferase reporter (MCF7-derived line), luminescence, 24 h; Potency, µM (doses to about 46.1 µM), inactives show at the highest dose activation, usual class: activators; 0.31% of 410,000 active; further: potency means the concentration at half of the fitted maximal effect; % of control where 0% means no effect; nearly all actives have a fitted effect of over 65% in size
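Luciferase luminescence (Steady-Glo, 30 min at room temperature) served as the read-out of ARE activation in AREc32 cells treated with compounds for 24 hr at 37 deg C.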
A549 tox: counter-screen for Nrf2 inhibitors: cytotoxicity in A549 cells; 0.16% of 390,000 active; A549 ARE-Fluc cells, CellTiter-Fluor viability, 18-24 h; Potency, µM (doses to about 46 µM), for the others: top-dose activity change, negative = cytotoxicity, most hits filed as inhibitors; further: potency means the concentration at half of the fitted maximal effect; on the % scale 0 is the no-effect control and ±100 the full control effect
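A549 ARE-Fluc cells in 5% FBS OPTI-MEM, 5000 cells/well, rested 2 h then exposed to compounds in concentration-response for 18-24 h at 37 °C. Viability by CellTiter-Fluor fluorescence (Ex 405/Em 525) after 30 min; luciferase luminescence (BugLite, 15 min, RT) read afterwards.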
Nrf2 block: inhibitors of Nrf2 signaling; Potency, µM (series often up to 46 µM), inactives show at the highest dose activity change, negative = inhibition, most hits filed as inhibitors; 2.1% of 360,000 active; A549 ARE-Fluc reporter, luciferase luminescence, 18-24 h; further: potency means the concentration at half of the fitted maximal effect; on the % scale 0 is the no-effect control and ±100 the full control effect; nearly all actives have a fitted effect of over 60% in size
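Cells were seeded and rested 2 h, then exposed to compounds for 18-24 h. CellTiter-Fluor was read first as a viability measure. BugLite was added 15 min before the final luminescent read of ARE-luciferase activity in A549 cells.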
* marks the source's active call; other numbers are inactive results; ? = inconclusive; . = not tested or not shown; [ ] = dose if it differs, or a comment. Sampled rows, rich in hits. Any-hit rate of the full collection: about 3.2%. Unless noted, the call rests on the fitted dose curve; in most records, active means well fitted curve in the direction sought with a large enough effect; inconclusive means small, poorly fitted or top-dose-only effect, or another doubt; inactive means no such curve, though single readings can be large; an effect the other way counts as inactive or inconclusive.

SMILES	p53 reactivation	IL-2 act	BRCA1 expr act	Nrf2 ARE act	A549 tox	Nrf2 block
Cn1c(-c2ccc(N)cc2)nc2ccccc21	?	-0.4	96.0%	-0.2%	-3.3%	?
CCCc1noc(-c2ccc(-c3ccccc3)cc2)n1	?	-0.2	8.91µM*	0.0%	-16.1%	?
COc1cccc(OCc2cc(C(=O)N(C)C3CCCCC3)no2)c1	.	-1.3	11.2µM*	10.2%	.	.
CCN1CCN(C(c2ccc(SC)cc2)c2c(O)cc(C)n(Cc3ccco3)c2=O)CC1 (configuration not stated)	.	.	.	0.2%	4.0%	.
Cc1cc(C)nc(Nc2nc3ccccc3o2)n1	9.7%	0.8	0.0%	3.3%	13.7%	?
c1coc(CNc2ncnc3c2oc2ccccc23)c1	-3.0%	-0.4	-1.4%	1.58µM*	-3.1%	?
O=C(Nc1ccc2c(c1)OCCO2)NC12CC3CC(CC(C3)C1)C2	?	1.2	3.55µM*	0.9%	3.4%	?
CN1CC[C@H](c2c(O)cc(O)c3c(=O)cc(-c4ccccc4Cl)oc23)[C@@H](O)C1	.	.	0.0%	.	-20.5%	?
Cc1nc([N+](=O)[O-])c(Br)n1CC(=O)c1ccc(Br)cc1	-8.4%	-2.8	-71.2%	13.6%	16.4µM*	23.1µM*
O=C(Nc1cccc2ccccc12)/C(Cl)=C/c1ccccc1	8.8%	-2.0	-15.0%	10µM*	-4.3%	.
c1ccc(OCc2nc(-c3ccncc3)no2)cc1	8.9%	2.3	11.2µM*	3.4%	-5.6%	5.3%
OCCNc1c2ccccc2nc2c(F)c(F)c(F)c(F)c12	?	-1.2	-57.4%	11.2µM*	7.1%	4.8%
Clc1ccccc1CN1CCN(/N=C/C=C\c2ccco2)CC1	5.3%	0.5	?	16.6%	-8.1%	?
COc1cc2ncc3c(-c4ccccc4)nn(-c4ccc(C)cc4)c3c2cc1OC	.	.	.	4.6%	-1.3%	.
CC(/C=N/NC(=O)CSc1nnc(SCc2ccccc2)s1)=C\c1ccco1	2.2%	1.7	10.7%	11.2µM*	-1.0%	1.3%
Cc1ccc(S(=O)(=O)c2cn(C)c3cc(N4CCCCC4)c(F)cc3c2=O)cc1	.	.	.	-0.5%	9.5%	-16.9%
COc1cc(C(=O)N/N=C(\c2ccccc2)c2ccccn2)cc(OC)c1OC	?	0.9	-64.3%	-0.2%	?	4.61µM*
Cc1ccc(OCC(=O)Nc2nc(-c3ccc(Br)cc3)ns2)cc1	.	.	.	0.5%	0.4%	?
COc1ccc(OCc2cc(C(=O)NC(C)Cc3cnccn3)no2)c(Cl)c1 (configuration not stated)	?	-2.8	11.2µM*	0.2%	0.8%	?
COc1ccccc1N(C(=O)CCl)c1cn(C(C)=O)c2ccccc12	-12.7%	-1.2	-85.9%	?	-1.5%	23.1µM*
Cc1csc(NC(=O)c2ccc(S(=O)(=O)N3CCCC3)cc2)n1	15.8%	-0.1	44.5%	0.0%	-19.6%	?
CC(C)CC(=O)Nc1nnc(SCc2cc(=O)n3ccccc3n2)s1	.	.	.	-0.1%	-12.3%	.
O=c1c2c3c(sc2nc2n1CCCCC2)CCCC3	?	-0.9	4.47µM*	-0.6%	-10.0%	?
CC(C)c1ccc(S(=O)(=O)Nc2cc3c(cc2NCc2ccccc2)n(C)c(=O)n3C)cc1	.	.	-42.0%	6.4%	-10.3%	25.9µM*
COc1ccc(-c2nc3c4ccccc4n(CC(=O)Nc4cc(F)ccc4F)c(=O)n3n2)cc1	.	.	.	5.9%	1.9%	.
COc1ccc(C2/C=C\CN(S(=O)(=O)c3ccc(C)cc3)C(C)C(=O)N2Cc2ccc(F)cc2)cc1 (configuration not stated)	.	.	.	.	6.9%	-12.3%
